From PubChem BioAssay AID1159580 (chemical genetic matrix, 2015)
Out of some 5,500 compounds screened, about 2,000 (36%) were called active. Roughly 18% stayed inconclusive and do not appear here. Cut-off read from the data, not from the text of the source: active = normalized growth mostly below about 0.91 (no sharp cut-off); inconclusive = no clear call, values can overlap the other calls; inactive = mostly above about 0.92. The list shows a part of the results.

Assay: chemical genetic growth profiling, strain panel (AID 1159580);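 note: tested at 20 µM; growth read once vehicle control cultures reached saturation at 30 °C; 1 = growth at the plate median or of vehicle wells; lower values mean less growth of the strain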
Conditions: S. cerevisiae deletion strains, growth OD

Measured: normalized growth

CC(C)C[C@@H](NC(=O)OCC1c2ccccc2-c2ccccc21)C(=O)O
inactive: locus YAL021C, strain ccr4, hits give low values 0.988 | locus YAL026C, strain drs2, hits give low values 0.982 | locus YAL030W, strain snc1, hits give low values 0.991 | locus YBL061C, strain skt5, hits give low values 1.01 | locus YBR009C, strain hhf1, hits give low values 1.01 | locus YBR023C, strain chs3, hits give low values 1 | locus YBR171W, strain sec66, hits give low values 1 | locus YBR231C, strain swc5, hits give low values 1.01 | locus YBR279W, strain paf1, hits give low values 0.998 | locus YCL011C, strain gbp2, hits give low values 0.993 | locus YCL016C, strain dcc1, hits give low values 0.983 | locus YCL061C, strain MRC1, hits give low values 1 | locus YCL069W, strain vba3, hits give low values 0.995 | locus YCR088W, strain abp1, hits give low values 0.992 | locus YDL005C, strain med2, hits give low values 0.986 | locus YDL040C, strain nat1, hits give low values 0.985 | locus YDR001C, strain nth1, hits give low values 0.977 | locus YDR069C, strain doa4, hits give low values 0.993 | locus YDR137W, strain rgp1, hits give low values 0.962 | locus YDR159W, strain sac3, hits give low values 1.04 | locus YDR195W, strain ref2 0.945 | locus YDR297W, strain sur2, hits give low values 1 | locus YDR334W, strain swr1, hits give low values 0.988 | locus YDR335W, strain msn5, hits give low values 0.991 | locus YDR392W, strain spt3, hits give low values 0.955 | locus YEL003W, strain gim4, hits give low values 0.999 | locus YEL037C, strain rad23, hits give low values 0.998 | locus YEL061C, strain CIN8 (second series), hits give low values 0.997 | locus YER015W, strain faa2, hits give low values 0.997 | locus YER016W, strain bim1, hits give low values 0.993 | locus YER111C, strain swi4, hits give low values 1 | locus YER155C, strain BEM2 (second series), hits give low values 1.02 | locus YFR010W, strain ubp6, hits give low values 0.991 | locus YGL167C, strain pmr1, hits give low values 0.999 | locus YGL173C, strain kem1, hits give low values 1 | locus YGL227W, strain vid30, hits give low values 0.996 | locus YGL240W, strain doc1, hits give low values 1.01 | locus YGL253W, strain hxk2, hits give low values 1 | locus YHR013C, strain ard1, hits give low values 0.998 | locus YHR027C, strain rpn1, hits give low values 0.984 | locus YHR030C, strain SLT2, hits give low values 0.966 | locus YHR079C, strain IRE1, hits give low values 0.976 | locus YHR142W, strain chs7, hits give low values 0.996 | locus YJL092W, strain hpr5, hits give low values 1 | locus YJL095W, strain BCK1 (second series), hits give low values 0.999 | locus YJL095W, strain BCK1, hits give low values 0.98 | locus YJL115W, strain asf1, hits give low values 0.979 | locus YJL129C, strain trk1, hits give low values 1 | locus YJL154C, strain vps35, hits give low values 0.986 | locus YJL164C, strain tpk1, hits give low values 0.971 | locus YJL166W, strain qcr8, hits give low values 1 | locus YJL187C, strain SWE1, hits give low values 0.996 | locus YJR066W, strain TOR1, hits give low values 0.89 | locus YKL160W, strain elf1, hits give low values 0.99 | locus YKR026C, strain gcn3, hits give low values 1 | locus YKR091W, strain srl3, hits give low values 0.981 | locus YLL001W, strain dnm1, hits give low values 0.974 | locus YLL026W, hits give low values 0.992 | locus YLL041C, strain sdh2, hits give low values 1 | locus YLR027C, strain aat2, hits give low values 1 | locus YLR113W, strain HOG1, hits give low values 0.888 | locus YLR221C, strain rsa3, hits give low values 1.03 | locus YLR258W, strain gsy2, hits give low values 1 | locus YLR262C, strain YPT6 (second series), hits give low values 0.949 | locus YLR320W, strain mms22, hits give low values 1.02 | locus YLR342W, strain FKS1, hits give low values 0.99 | locus YLR357W, strain rsc2, hits give low values 0.97 | locus YLR370C, strain arc18, hits give low values 1.01 | locus YLR384C, strain iki3, hits give low values 0.991 | locus YML120C, strain ndi1, hits give low values 0.994 | locus YMR058W, strain fet3, hits give low values 0.991 | locus YMR125W, strain sto1, hits give low values 0.965 | locus YMR129W, hits give low values 0.998 | locus YMR205C, strain PFK2, hits give low values 0.973 | locus YMR231W, strain pep5, hits give low values 0.971 | locus YNL071W, strain lat1, hits give low values 0.995 | locus YNL183C, strain NPR1, hits give low values 0.888 | locus YNL209W, strain ssb2, hits give low values 0.997 | locus YNL248C, strain rpa49, hits give low values 0.978 | locus YNL322C, strain KRE1 (second series), hits give low values 1 | locus YNR049C, strain mso1, hits give low values 0.998 | locus YOR001W, strain rrp6, hits give low values 1.01 | locus YOR070C, strain gyp1, hits give low values 0.991 | locus YOR080W, strain dia2, hits give low values 1.01 | locus YOR083W, strain WHI5, hits give low values 0.986 | locus YOR106W, strain vam3, hits give low values 0.963 | locus YOR231W, strain MKK1, hits give low values 0.949 | locus YOR265W, strain rbl2, hits give low values 1 | locus YOR270C, strain vph1, hits give low values 0.954 | locus YOR290C, strain snf2, hits give low values 0.956 | locus YPL051W, strain arl3, hits give low values 1.01 | locus YPL078C, strain atp4, hits give low values 0.979 | locus YPL106C, strain sse1, hits give low values 1.02 | locus YPL240C, strain hsp82, hits give low values 1.01 | locus YPL256C, strain CLN2, hits give low values 0.945
